# Source: PubChem (several laboratories)
# HSF1 activator: increases HSF-1 driven luciferase reporter signal; NIH3T3-HGL HSF-1 luciferase reporter, MG132, 8 h; 100% = twice DMSO control signal; activation, % at 9 µM; hit rate 1.7% among 300,000; AID 504408;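 active = mean replicate activation of at least 50% with a set share of replicates each reaching 50%; inconclusive = only one of those two conditions met; inactive = mean below 50% and too few replicates reaching it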
# HSP90 inh: blocks HSP90-mediated luciferase refolding in reticulocyte lysate. Rabbit reticulocyte lysate, luciferase refolding luminescence, 3 h. inhibition, % at 5.6 µM. hit rate 0.91% among 290,000. AID 1789;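 active = inhibition above the screen-wide mean plus 3 SD, computed separately per campaign, cut at about 16% in these data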;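 note: inhibitors lower the luminescence because luciferase stays unfolded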
# HSF1 inhib: HSF1 inhibition. hit rate 0.77% among 300,000. AID 2098. activity change, negative = inhibition, % at 7.5 µM (by protocol). NIH3T3-HGL HSE-luciferase, MG132-induced, luminescence 8 h; stronger effect = lower value;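 active = more than half of replicate wells show activity change below -50%, luminescence cut by over half; inconclusive = some wells, but at most half, below -50%; inactive = no replicate well below -50%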;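 note: luciferase reports HSF-1 transcriptional activity via heat shock element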
# NALP1 inh: NALP1 inhibition; S. cerevisiae NALP1/ASC/caspase-1 growth, X-gal OD620, 72 h; inhibition, % at 10 µM; hit rate 0.61% among 280,000; in the data active = inhibition mostly above about 24%, no sharp cut-off; inactive = mostly below about 32%
# p-CIP stab down: compounds decreasing mouse p/CIP protein stability | AID 1984 | F442A p/CIP-EGFP cells, EGFP fluorescence, 16 h | Q05BA5 | hit rate 0.01% among 290,000 | decrease of EGFP signal, % at 10 µM;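 active = EGFP signal decrease of at least 30% at 10 µM or well 3 SD below plate mean, unless failing retest; inactive = the rest, including hits failing retest or dose response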
# Target sequence (Q05BA5 1-1403): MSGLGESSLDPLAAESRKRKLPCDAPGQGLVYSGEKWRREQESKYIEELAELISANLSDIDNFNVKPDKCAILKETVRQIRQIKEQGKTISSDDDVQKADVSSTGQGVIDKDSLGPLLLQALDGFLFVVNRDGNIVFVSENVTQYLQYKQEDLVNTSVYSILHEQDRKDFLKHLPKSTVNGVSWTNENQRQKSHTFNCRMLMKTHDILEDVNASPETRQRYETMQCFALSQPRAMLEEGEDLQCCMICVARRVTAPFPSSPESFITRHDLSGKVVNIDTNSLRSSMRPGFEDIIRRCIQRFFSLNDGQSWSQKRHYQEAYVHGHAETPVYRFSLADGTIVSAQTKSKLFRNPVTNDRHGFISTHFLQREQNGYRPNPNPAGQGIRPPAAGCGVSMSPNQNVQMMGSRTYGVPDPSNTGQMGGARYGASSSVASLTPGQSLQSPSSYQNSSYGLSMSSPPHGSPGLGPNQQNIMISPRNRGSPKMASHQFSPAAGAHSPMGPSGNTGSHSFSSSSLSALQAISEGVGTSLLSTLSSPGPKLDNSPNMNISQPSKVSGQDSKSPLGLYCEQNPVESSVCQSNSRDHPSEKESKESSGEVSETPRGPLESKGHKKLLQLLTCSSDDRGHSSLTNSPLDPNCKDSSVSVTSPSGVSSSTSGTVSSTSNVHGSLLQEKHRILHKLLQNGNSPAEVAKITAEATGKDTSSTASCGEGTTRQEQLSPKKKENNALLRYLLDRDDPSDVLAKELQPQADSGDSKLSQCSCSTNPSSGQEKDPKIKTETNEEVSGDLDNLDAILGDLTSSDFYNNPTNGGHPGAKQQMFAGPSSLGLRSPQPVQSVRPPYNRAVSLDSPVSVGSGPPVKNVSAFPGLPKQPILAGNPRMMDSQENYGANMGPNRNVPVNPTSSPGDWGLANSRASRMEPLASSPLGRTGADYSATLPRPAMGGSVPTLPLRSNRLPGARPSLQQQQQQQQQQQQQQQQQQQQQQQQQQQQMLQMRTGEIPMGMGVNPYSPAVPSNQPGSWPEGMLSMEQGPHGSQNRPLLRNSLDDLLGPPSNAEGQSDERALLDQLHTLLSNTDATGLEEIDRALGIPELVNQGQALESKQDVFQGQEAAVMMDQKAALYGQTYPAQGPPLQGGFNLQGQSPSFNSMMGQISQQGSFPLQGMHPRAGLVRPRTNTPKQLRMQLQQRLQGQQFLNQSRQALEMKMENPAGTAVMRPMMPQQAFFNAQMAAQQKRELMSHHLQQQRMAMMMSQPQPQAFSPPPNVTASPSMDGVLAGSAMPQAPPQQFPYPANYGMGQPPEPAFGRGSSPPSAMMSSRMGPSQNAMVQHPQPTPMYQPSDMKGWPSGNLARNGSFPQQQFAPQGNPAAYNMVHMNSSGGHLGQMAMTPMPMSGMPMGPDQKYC
# Hsp70 activator: switches on Hsp70 transcription; HeLa Hsp70 promoter luciferase reporter, luminescence; scaled: vehicle 0, proteasome-inhibitor control 100%; activation, % at 10 µM; hit rate 0.04% among 200,000; AID 1203;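 active = activation above the mean across all tested compounds plus 3 SD, cutoff set per campaign, cut at about 5.5% in these data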
# A number is an active result; . = inactive; ? = inconclusive; / = no result given. Shown are actives, neighbours in structure and some others; about 3.8% of the full set was active somewhere.
SMILES,HSF1 activator,HSP90 inh,HSF1 inhib,NALP1 inh,p-CIP stab down,Hsp70 activator
COC(=O)Cc1ccc(NC(=O)c2ccc(C)c(C)c2)cc1,70.7,.,.,.,.,.
CCC(C)NS(=O)(=O)c1ccc(S(=O)(=O)N(CC(=O)Nc2ccccc2)Cc2ccco2)cc1 (stereo not drawn),.,.,.,42,.,.
Cc1cc(C)c(C)c(C(=O)CSc2nnc(-c3ccc4[nH]c(C)c(C)c4c3)o2)c1C,.,.,.,.,.,.
COc1ccc(-c2cc(C(=O)Nc3ccc(C)c(N)c3)c3ccccc3n2)cc1,74,.,.,.,.,/
COc1ccc(OC)c(NC(=O)CS(=O)(=O)Cc2ccccc2)c1,.,.,-60.5,.,.,/
Cc1cc(=O)c2cc3nc(-c4cccnc4)oc3c(Br)c2o1,.,.,.,.,.,/
CC(c1ccc(F)cc1)n1c(Cn2ncc3ccccc3c2=O)n[nH]c1=S (stereo not drawn),66,.,.,.,.,.
O=C(N/N=C/c1ccc(N2CCCCC2)o1)C(O)(c1ccccc1)c1ccccc1,66,.,.,.,.,.
O=C(c1ccc(F)cc1)c1ccc(N2CCCC2)cc1,.,.,.,.,.,.
NC(=O)c1ccc(/C=N/O)nc1,.,.,.,.,.,.
CCc1ccc2c(c1)cc(CN(C(=S)Nc1ccccc1C)C1CC1)c1nnnn12,.,.,.,.,.,.
Cc1cc(C)n(CCNC(=O)c2ccc3c(c2)OCO3)n1,58,.,.,.,.,/
COCC1CCN(Cc2cn[nH]c2-c2cc(OC)c(OC)c(OC)c2)CC1,.,.,.,.,.,.
COc1cc2[nH]c(=S)nc(NCc3cccs3)c2cc1OC,123,.,.,.,.,.
COc1ccc(OC)c(NS(=O)(=O)Cc2ccccc2)c1,.,.,.,42.0,.,.
CC(C)[C@H](NC(=O)c1ccco1)C(=O)NCc1ccccc1,.,.,.,.,.,/
Cc1cc(C(=O)CSc2nnc(-c3ccc(F)cc3)o2)c(C)n1CC1COc2ccccc2O1 (stereo not drawn),.,.,.,.,.,.
CCCN1CCC(=O)N([C@H](CN=[N+]=[N-])CC(C)C)CC1,.,.,.,.,.,/
COc1cc(SC)ccc1C(=O)Nc1ccc(C)cc1,55,.,.,.,.,.
Cc1ccc(NC(=O)Cn2ccnc2)cc1C,.,.,.,.,.,/
CC(=O)NCCn1ccc2ccccc21,60,.,.,.,.,.
O=C(c1ccc(C(F)(F)F)cc1)C1CCCN(C(=O)CCc2cnccn2)C1 (stereo not drawn),.,.,.,38,.,.
CCOC(=O)c1cc(COc2cc(Cl)cc(Cl)c2)on1,.,.,.,/,.,/
Cc1c(C)[n+](=O)c(-c2ccc(F)cc2)c(C)n1[O-],.,.,.,.,.,.
CC(=O)Oc1ccc2occ(C(=O)c3ccccc3)c2c1,62.7,/,.,/,/,/
SMILES,HSF1 activator,HSP90 inh,HSF1 inhib,NALP1 inh,p-CIP stab down,Hsp70 activator
Cc1ccc(C(=O)N/C(=C\c2cccs2)C(=O)N2CCOCC2)cc1C,.,.,.,.,.,/
COc1ccc(S(=O)(=O)NCCSCc2ccco2)cc1,.,.,.,34.5,.,.
CCN(CC(=O)Nc1c(F)cccc1F)C(=O)CCc1nc2ccccc2c(=O)[nH]1,.,/,.,/,/,/
CCOC(=O)C1CCN(C(=O)c2cc3cc(C)ccc3[nH]2)CC1,.,.,.,.,.,/
COc1ccc(-c2nnc(SCC(=O)N(C)C3CCS(=O)(=O)C3)n2N)cc1OC (stereo not drawn),.,.,.,.,.,.
CCC1(c2ccccc2)NC(=O)N(CC(=O)Nc2cc(S(=O)(=O)N3CCOCC3)ccc2OC(C)C)C1=O (stereo not drawn),.,/,.,/,/,/
CCCCCOc1ccc(C(=O)CCC(=O)Nc2ccc(NC(C)=O)cc2)cc1,.,.,.,.,.,/
COc1ccc(Cc2nc3ccc(C(=O)NCCn4cccn4)cc3o2)cc1,.,.,.,.,.,/
COc1ccccc1N(CC(O)CN1CCC(C)CC1)S(=O)(=O)c1ccccc1 (stereo not drawn),56.7,.,.,.,.,/
CC1(C)CC(=O)C2=C(C1)OC(N)=C(C#N)C2C#Cc1ccccc1 (stereo not drawn),78,.,.,.,.,.
O=C(CSC1=NCCS1)Nc1nc2ccccc2s1,56.3,.,.,.,.,.
CC(C)CC(=O)Nc1ccc(N2CCN(S(C)(=O)=O)CC2)cc1,.,.,.,.,.,.
COCCCC1CCN(Cc2cn[nH]c2-c2cc(OC)c(OC)c(OC)c2)CC1,.,.,.,26.4,.,.
CCOC(=O)COc1ccc2ccccc2c1/C=C/[N+](=O)[O-],176.6,.,.,79.2,.,.
Cc1[nH]c2ccc(-c3nnc(SCC(=O)c4ccc(F)cc4)o3)cc2c1C,.,.,-60,.,.,.
C=CCN(CC(O)c1cccc([N+](=O)[O-])c1)C(C)CCc1ccccc1 (stereo not drawn),.,.,-78,.,.,/
Cc1ccc(CN2CCC(CNC(=O)c3ccc(NC(=O)C4=CSCCO4)cc3)CC2)cc1,.,.,.,.,.,/
O=C(Cn1cnc2ccccc21)c1ccccc1,.,.,.,.,.,/
COc1cc(NC(=O)c2cc(C)nc3ccccc23)cc(OC)c1,.,.,-60,.,.,.
COc1cccc(/C=C/C(=O)c2ccc(C)c([N+](=O)[O-])c2)c1,.,.,.,.,.,.
O=C(Nc1nccs1)c1sc2cc(Cl)ccc2c1Cl,56,.,.,.,.,.
CCOC(=O)c1c(-c2ccccc2)oc2ccc(O)c(CN(C)C)c12,.,.,.,.,.,.
COc1cccc(C(C)NC(=O)c2ccncc2)c1 (stereo not drawn),.,.,.,.,.,/
CC1CCCC(NC(=S)Nc2cccc(S(=O)(=O)N(C)C)c2)C1C (stereo not drawn),.,.,.,.,.,.
O=C(c1ccc([N+](=O)[O-])cc1)N(Cc1ccc(Br)cc1)N1C(=O)CCCC1=O,.,.,.,34,.,.
SMILES,HSF1 activator,HSP90 inh,HSF1 inhib,NALP1 inh,p-CIP stab down,Hsp70 activator
O=C(c1ccco1)N1CCN(C(=O)c2cccc3c2C(=O)N(Cc2cccnc2)C3)CC1,.,.,.,35.8,.,.
COc1ccc(Nc2ccc(N3C(=O)CC(C)C3=O)cc2[N+](=O)[O-])cc1OC (stereo not drawn),.,.,.,.,.,.
CN(C)/N=C/C=C1\CCC/C(=C/c2cccs2)C1=O,76,.,.,.,.,/
COc1ccc(OC)c(NC2c3ccccc3C(=O)N2Cc2ccc3c(c2)OCO3)c1 (stereo not drawn),51,.,.,.,.,.
CC(C)CC1(C)NC(=O)N(Cc2cc([N+](=O)[O-])cc3c2OCOC3)C1=O (stereo not drawn),.,.,.,23,.,/
CC(C)Cc1nc2sc3c(NCc4ccco4)ncnc3c2c2c1COC(C)(C)C2,.,.,.,.,.,.
